Sampled rows, rich in hits. Any-hit rate of the full collection: about 2.9%.
ALOX12 inh: inhibitors of human 12S-lipoxygenase ALOX12. Potency, µM (titrated, usually from 108 µM), usual class: inhibitors. P18054. purified 12hLO, xylenol orange hydroperoxide absorbance. actives 1.1% (n = 580,000)
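Hydroperoxide product was detected by ferrous iron/xylenol orange as the 573 to 405 nm absorbance ratio. Arachidonic acid at 40 uM (final) was turned over for 30 min at room temperature by 150 nM human 12hLO, pH 7.0 Hepes buffer, after 15 min compound preincubation.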
PI5P4Ka inh: PI5P4K alpha (human) kinase inhibition. P48426. max response, %. actives 1.2% (n = 330,000). PI5P4Kalpha enzyme, ADP-Glo luminescence, 60 min; active compounds read low; active means max response of -50% or lower; inconclusive means between -30% and -50%; inactive means -30% or higher; further: value at the top dose of about 77 µM
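Luminescence from ADP-Glo served as readout of PI5P4Kalpha activity in a qHTS format. Reaction: enzyme, substrate, compound, ATP at 5 microM final, 60 min at RT.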
Pol beta inh: inhibitors of human DNA polymerase beta; P06746; Potency, µM (top dose mostly 114 µM), usual class: inhibitors; actives 1.3% (n = 340,000); Pol beta primer extension/strand displacement, fluorescence kinetic
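Pol beta (10 nM) was preincubated with compound for 15 min at room temperature. The reaction was then started with 50 nM substrate and read immediately and after a further 10 min at room temperature.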
POLI inh: inhibitors of human DNA polymerase iota; actives 1% (n = 390,000); Pol iota fluorescent replication assay, 10 min; Q9UNA4; Potency, µM (doses to about 115 µM), hits mostly inhibitors
Target sequence (Q9UNA4 whole entry, looked up): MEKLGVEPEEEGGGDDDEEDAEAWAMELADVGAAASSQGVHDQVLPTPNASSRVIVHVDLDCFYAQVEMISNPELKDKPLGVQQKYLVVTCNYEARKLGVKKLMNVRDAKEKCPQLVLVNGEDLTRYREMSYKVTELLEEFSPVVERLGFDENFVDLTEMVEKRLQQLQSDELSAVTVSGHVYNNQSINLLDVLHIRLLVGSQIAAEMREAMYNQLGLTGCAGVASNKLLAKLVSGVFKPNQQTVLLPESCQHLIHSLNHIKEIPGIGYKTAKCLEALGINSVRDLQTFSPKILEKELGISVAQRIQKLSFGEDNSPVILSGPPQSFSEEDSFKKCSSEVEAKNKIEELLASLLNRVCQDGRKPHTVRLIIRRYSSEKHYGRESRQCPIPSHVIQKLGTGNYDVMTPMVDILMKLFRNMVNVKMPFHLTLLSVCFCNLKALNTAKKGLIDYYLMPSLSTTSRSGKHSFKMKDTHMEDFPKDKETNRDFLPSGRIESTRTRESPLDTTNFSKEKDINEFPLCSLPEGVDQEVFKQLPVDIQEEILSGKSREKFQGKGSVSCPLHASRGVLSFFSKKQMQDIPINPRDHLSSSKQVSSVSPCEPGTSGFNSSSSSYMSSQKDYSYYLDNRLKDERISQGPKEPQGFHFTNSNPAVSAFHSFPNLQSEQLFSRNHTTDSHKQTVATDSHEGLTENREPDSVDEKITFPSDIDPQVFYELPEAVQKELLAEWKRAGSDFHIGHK
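Pol iota at 10 nM preincubated 15 min with compounds at room temperature; reaction started with fluorescent substrate, 50 nM final. Fluorescence read kinetically at 0 and 10 min; buffer-only wells as negative control.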
POLK inh: DNA polymerase kappa (human) inhibition | Q9UBT6 | purified Pol kappa, fluorescent DNA synthesis assay, 10 min | Potency, µM (series often up to 107 µM), usual class: inhibitors | actives 0.53% (n = 400,000) | AID 588579
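Enzyme at 10 nM met test compounds for 15 min at room temperature. Substrate addition (50 nM final) began the reaction, which was monitored by fluorescence at 0 and 10 min.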
POLH inh: inhibitors of human DNA polymerase eta | Q9Y253 | recombinant Pol eta, fluorescent DNA replication assay | Potency, µM (titrated, usually from 114 µM), actives largely listed as inhibitors | actives 1.2% (n = 390,000) | AID 588591
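Fluorescent replication assay: 50 nM final substrate added after a 15 min room-temperature compound preincubation with 10 nM enzyme. Signal taken at 0 min and again at 10 min.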
Numbers stand for hits; - = inactive; ? = inconclusive; . = no result given; ! = not active in a repeat; [ ] = remark or other dose. Unless noted, the call rests on the fitted dose curve; in most records, active means well fitted inhibition curve with a large enough effect; inconclusive means small, poorly fitted or top-dose-only effect, or another doubt; inactive means no such curve, though single readings can be large or run the other way.

SMILES	ALOX12 inh	PI5P4Ka inh	Pol beta inh	POLI inh	POLK inh	POLH inh
Cc1cccc(C(=O)Nc2ccccc2SC2CCCC2)c1I	-	.	.	.	.	.
Cc1cccc(-n2nc3c(c2NC(=O)c2ccc(Br)o2)CSC3)c1	-	.	56µM	-	-	-
COc1cc2nc(C)n(CC(=O)NC3CCCc4c3[nH]c3ccccc43)c(=O)c2cc1OC (centres undefined)	45µM	.	.	.	.	.
COC(=O)c1cc(-c2ccc(OC)cc2OC)nc2ccccc12	-	.	.	.	.	.
COc1ccc2nc([C@H]3CCN(Cc4cccc(OC(F)(F)F)c4)C3)[nH]c2c1	-	.	.	.	.	.
CCN(CC)CCC=C(c1cccs1)c1cccs1	50µM	-	.	?	?	-
Cc1cccc(N=C2NC(=O)/C(=C\c3cccs3)S2)c1	?	-	-	-	-	?
O=C(O)CC(Sc1n[nH]c(=S)s1)C(=O)O (centres undefined)	2µM	?	25µM	?	-	-
O=C(CCCCn1cnc2c(=S)nc[nH]c21)Nc1ccc(C(=O)O)c(O)c1	?	-68	.	?	-	?
O=c1nc2n(-c3ccccc3F)c3ccccc3cc-2c(=O)[nH]1	-	.	-	?	-	-
CCCCn1c(=O)[nH]c(=O)c2c1nc(Cn1ncc(Cl)c(Cl)c1=O)n2CCC	-	-52	50µM	25µM	-	56µM
CCN(CC)S(=O)(=O)c1ccc(C(=O)OCC(=O)NCc2ccco2)cc1	-	-	?	?	?	?
COCCCNC(=O)c1ccc(-c2nc(CS(=O)(=O)c3ccccc3)c(C)o2)cc1	-	.	.	.	.	.
Cc1c(N=C2N=C(NC(=O)c3ccc(F)cc3)c3ccccc32)c(=O)n(-c2ccccc2)n1C	-	-	-	?	13µM	?
CC(C)CNC(=O)c1cccc(NC(=O)c2ccc(NC(=O)c3ccco3)cc2)c1	?	.	25µM	?	-	-
COc1ccc(-c2csc3ncnc(Nc4cc(Cl)ccc4OC)c23)cc1	-	.	.	.	.	.
CCOC(=O)c1cc2c(C)n(-c3ccc(OCC)cc3)c(C)c2ccc1=O	40µM	-	-	-	-	-
Cc1cc(C(=O)Cn2c(Cl)nc3c2c(=O)n(C)c(=O)n3C)c(C)n1CCc1ccccc1	-	.	.	.	.	.
CCCCC1=CC2=C(c3ccco3)C(=O)C(C)(OC(=O)c3ccc(OC)cc3)C(=O)C2=CN1Cc1ccc(OC)cc1 (centres undefined)	.	.	45µM	.	.	.
COc1ccc(Nc2nnc(-c3cc4cccc(OC)c4oc3=O)s2)cc1	-	.	.	.	.	.
CC(C)c1ccc(Cn2ccc3c4c(N)nc(NC5CC5)nc4ccc32)cc1	21.7µM!	.	.	.	-[19.4 µM]	.
NS(=O)(=O)c1ccc(-c2ccc(C=O)o2)cc1	-	-	-	-	-	-
Cc1nnc(N/N=C/c2ccc(Br)cc2)n1N	-	-	-	?	-	-
Cc1cccc(C(=O)NC(=S)Nc2ccccc2C(=O)O)c1	40µM	-	?	-	-	-
Nn1cnnc1N/N=C/c1ccccc1C(F)(F)F	?	-	-	?	-	-
SMILES	ALOX12 inh	PI5P4Ka inh	Pol beta inh	POLI inh	POLK inh	POLH inh
O=C(NC(=S)Nc1ccc(Cl)cc1)c1ccccc1	45µM	-	-	-	-	-
CC=CCn1c(SCc2ccccc2)nc2c1c(=O)[nH]c(=O)n2C	?	-58	.	.	.	.
CCOc1ccccc1NC(=O)c1ncoc1-c1ccc(OC)cc1	-	.	.	.	.	.
COCCNC(=O)CNC(=O)c1nn(-c2ccc(OC)cc2OC)c(=O)c2ccccc12	-	.	.	.	.	.
O=C(Oc1coc(CSc2nnc(NC(=O)c3cccs3)s2)cc1=O)c1ccccc1	-	-	13µM	?	?	?
CCCCCCc1ccc(C(=O)CCN(C)C)cc1	.	.	.	-	-	.
O=C(Cc1n[nH]c(=O)c2ccccc12)NCC(=O)N1CCN(c2ccc(F)cc2)CC1	-	.	.	.	.	.
O=C(O)c1ccc(/C=C2\SC(=S)N(NC(=O)c3ccccc3)C2=O)cc1	-	-	?	?	?	-
